The sample as a whole holds a higher share of hits than the screen did.
L3MBTL1 block = L3MBTL1 (human) inhibition. Q9Y468. AlphaScreen L3MBTL1–H3K9me1 peptide binding. Potency, µM (top dose mostly 57.1 µM), for inactives: at the top dose activity, negative = inhibition, most hits filed as inhibitors. hit rate 0.66% among 230,000; active = well fitted inhibition curve with a large enough effect; inconclusive = small, poorly fitted or top-dose-only effect; inactive = no such curve, though single readings can be large or run the other way; also: potency is read from the fitted curve at half-maximal effect; nearly all actives have a fitted effect of over 60% in size
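L3MBTL1 (50 nM) pre-complexed 30 min with biotinylated H3(1-15)K9me1 peptide (75 nM), then compounds added for 30 min at room temperature; AlphaScreen streptavidin donor/nickel chelate acceptor beads (10 ug/mL final) read after 30 min dark incubation.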
JMJD2E inh = blocks human JMJD2E demethylase activity. JMJD2E catalytic domain, FDH-coupled NADH fluorescence (FDH is formaldehyde dehydrogenase). Potency, µM (doses to about 57.1 µM), without a hit: at the top dose activity change, negative = inhibition, actives largely listed as inhibitors. hit rate 1.6% among 230,000. AID 2147; active = well fitted inhibition curve with a large enough effect, not every such curve was filed as active; inconclusive = small, poorly fitted or top-dose-only effect, or another doubt; inactive = no such curve, though single readings can be large or run the other way;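 also: potency is read from the fitted curve at half-maximal effect; 0% = wells with enzyme and -100% = buffer wells without enzyme; nearly all actives have a fitted effect of over 50% in size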
Target sequence (B2RXH2 1-337 limits assumed): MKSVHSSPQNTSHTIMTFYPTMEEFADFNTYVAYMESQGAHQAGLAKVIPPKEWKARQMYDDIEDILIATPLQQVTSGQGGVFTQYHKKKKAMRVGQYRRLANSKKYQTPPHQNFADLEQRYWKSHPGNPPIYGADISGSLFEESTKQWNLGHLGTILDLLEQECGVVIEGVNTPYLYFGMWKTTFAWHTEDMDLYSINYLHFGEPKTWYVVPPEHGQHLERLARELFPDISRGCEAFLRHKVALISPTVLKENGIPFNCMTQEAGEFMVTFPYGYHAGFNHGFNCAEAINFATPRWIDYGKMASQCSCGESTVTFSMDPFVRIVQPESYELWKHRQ
CtBP-E1A blk = inhibitors of CtBP/E1A interaction. AID 651724. AlphaScreen GST-E1A/His-CtBP binding, 1536-well; stronger effect = lower value. activity change, % (test concentration not listed). hit rate 0.49% among 340,000
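Homogeneous bead-based format: GST-tagged E1A captured on glutathione donor beads, His-tagged CtBP on nickel acceptor beads; compounds precede bead addition by 2 h at 37 °C.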
Six1-Eya2 blk = blocks human Six1 binding to Eya2; activity change, % (test concentration not listed); AlphaScreen GST-Six1/His-Eya2 binding, biochemical; stronger effect = lower value; hit rate 0.56% among 360,000; Q15475+O00167
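GST-Six1 + His-Eya2 (5X stock: 250/500 nM); Tris pH 8.0, 300 mM NaCl, 0.05% BSA, 0.02% Tween 20; GSH donor/Ni acceptor beads; 1 h 37 °C dark; AlphaScreen readout.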
An asterisk follows results filed as active; u = inconclusive; x = no result given; ! = repeats disagree; [ ] = remark or other dose. Rule as the data show it, unless noted: active = activity change below about -65%; inconclusive = mostly about -30% to -63%; inactive = weaker than that. Unless noted, % is scaled to controls: 0 for no effect and ±100 for the full control effect.

SMILES	L3MBTL1 block	JMJD2E inh	CtBP-E1A blk	Six1-Eya2 blk
Cc1ccc(NC(=O)CN2C(=O)N/C(=C/c3ccco3)C2=O)cc1	-88.1%	15.8µM*	-1.0	-14.2
Cc1oc(C)c2c(=O)ccc3c(c12)OC(N)=C(C#N)C3c1ccccc1Cl (stereo not drawn)	u	17.8µM*	-8.6	2.9
CCCCOc1ccc(NC(=O)CSc2cccc3cccnc23)cc1	-5.2%	u	-88.3*	u
CO[C@@H](CCO)C[C@H]1O[C@H](C(=O)OC(C)C)CC[C@@H]1C	x	15.1%	x	x
COc1ccc2c(COC(=O)CC3Sc4ccccc4NC3=O)cc(=O)oc2c1 (stereo not drawn)	u	-1.1%	-13.4	-13.3
COc1ccc([N+](=O)[O-])cc1/C=N/NC(=O)CNC(=O)c1cccc(F)c1	8.0%	u	-69.8*	u
O=S(=O)(c1ccc(Br)cc1F)N1CCCCC1CCO (stereo not drawn)	x	x	1.3	-1.4
CC(C)=CCc1c(O)cc2c(c1O)C(=O)CC(c1ccccc1)O2 (stereo not drawn)	x	x	6.1	0.3
O=C(Oc1ccc2c(=O)c(Oc3ccc4ccccc4c3)coc2c1)c1cncc(Br)c1	2.5%	11.2µM*	-2.0	-0.3
O=[N+]([O-])c1ccc(C=NN2CCOCC2)s1	x	x	-2.9	-27.6
O=C1/C(=C/c2ccco2)SC(=S)N1c1cccnc1	3.16µM*	u	-28.9	-70.7*
CN1CCN(CC(=O)Nc2cc(N(C)C)nc3ccccc23)CC1	-3.9%	-0.2%	-1.4	6.7
Cc1cccc(NC(=O)CSc2cccc3cccnc23)c1	-0.4%	x	x	-81.3*
Oc1ccc2ccccc2c1N=Nc1ccccc1F	8.91µM*	u	u	-87.9*
O=[N+]([O-])c1ccc(-c2ccc(S(=O)(=O)NCCN3CCCC3)cc2)cc1	-10.8%	u	-10.7	-15.6
COc1ccccc1NC(=S)NNC(=O)c1nn(C)cc1Cl	6.7%	10µM*	-23.3	-7.7
CCN(CC)CCn1c2ccccc2c(=O)c2c(O)ccc(O)c21	x	x	-0.3	-68.8*
O=S(=O)(O)c1cc(O)c2cc(Nc3ccccc3)ccc2c1	x	x	5.7	-28.3
CCOc1cc(/C=N/NC(=O)CSc2cccc3cccnc23)ccc1O	-4.6%	u	-74.0*	-65.9*
C[C@@]12C=CC(=O)C=C1CC[C@H]1[C@H]3CC[C@](O)(C(=O)CO)[C@]3(C)CC(=O)[C@@H]12	x	-1.6%[25.5 µM]	x	x
Cc1c(CCC(=O)O)c(=O)oc2cc3occ(-c4ccc(Cl)cc4)c3cc12	x	x	-71.0*	u
CC1(OC(=O)CCc2ccccc2)C(=O)C=C2C=C(c3ccsc3)OC=C2C1=O (stereo not drawn)	x	0.0%	x	x
CS(=O)(=O)c1ccc(Nc2nc(C(N)c3ccccc3)cs2)cc1 (stereo not drawn)	x	x	-2.3	1.0
CN(C)c1ccc(N=Nc2ccccc2C(=O)OCC(=O)N2CCCCCC2)cc1	u	3.8%	-65.9*	-73.6*
COc1ccccc1C(=O)NC(=S)/C=C1/N(C)c2ccccc2C1(C)C	12.6µM*	-0.1%	-73.7*	-72.9*
SMILES	L3MBTL1 block	JMJD2E inh	CtBP-E1A blk	Six1-Eya2 blk
O=C(/C=C/c1cccs1)Nc1scc(-c2ccccc2)c1C(=O)O	x	5.01µM*	3.0	-21.2
Oc1ccc2ccccc2c1N=Nc1ccccn1	10µM*	u	-73.2*	-84.2*
COc1ccc(-c2cc(C)no2)cc1S(=O)(=O)NCc1ccc(OC(C)C)cc1	x	x	0.1	-2.4
C[n+]1nc(Nc2cccc(F)c2)sc1-c1ccc(C(=O)O)cc1	x	-26.3%	x	x
CCN(CC)c1ccc(NC(=S)NC(=O)c2ccco2)cc1	u	-21.4%	3.1	-69.7*
O=C(COc1ccc(F)cc1)Nc1nc(-c2ccccn2)cs1	-8.4%	x	u	-84.2*
O=C(Cn1c(-c2ccccc2)c[n+]2ccsc12)c1ccc(Br)cc1	-4.2%	8.3%	2.9	-1.5
Cc1csc(NC(=O)c2ccc(C)c([N+](=O)[O-])c2)n1	-3.1%	3.4%	-18.6	-17.9
Cc1cc(C(=O)COc2cccc3cccnc23)c(C)n1C	11.2µM*	-28.0%	u	u
O=C(CSc1nnc(-c2cccnc2)o1)Nc1nccs1	-0.7%	x	u	-71.5*
CCOC(=O)C(C)Oc1ncnc2cccc(F)c12 (stereo not drawn)	x	-9.0%	2.8	-2.6
Cc1cc(Cl)ccc1N=c1ssnc1Cl	x	11.2µM*	-3.5	-1.0
CCc1nc2oc3cc(OC)ccc3c(=O)c2c(=O)n1-c1ccccc1	x	3.6%	-14.0	-1.3
COc1cc(C)ccc1S(=O)(=O)NC(=O)C1(C)CCN1C(=O)Cc1ccc(C(C)(C)C)cc1 (stereo not drawn)	x	x	1.4	3.9
COc1cccc(/C=N/NC(=O)c2c(C)nc3ccc(Cl)cn23)c1O	x	x	-94.0*	-78.0*
CCS(=O)(=O)c1ccc2oc(SCC(=O)c3c(N)n(C4CC4)c(=O)[nH]c3=O)nc2c1	1.9%	x	x	-0.1
CCCC(NC(=O)CCc1c(C)c2cc3c(-c4ccccc4)coc3cc2oc1=O)C(=O)O (stereo not drawn)	x	x	-67.8*	-17.1
Cc1cc(C(=O)N/N=C/c2cc(Cl)cc([N+](=O)[O-])c2O)n[nH]1	-27.6%	17.8µM*	-80.9*	u
Cc1cc(C(=O)Nc2nc(-c3ccccn3)cs2)ccc1[N+](=O)[O-]	x	u	-14.3	-71.5*
C[C@@H]1CN([C@@H](C)CO)C(=O)c2cc(Br)cnc2O[C@@H]1CN(C)Cc1cncnc1	x	x	6.4	-0.7
CCOC(=O)c1c[nH]c2ccc3ccccc3c2c1=O	-3.3%	x	x	-2.1
O=c1c(O)c(-c2ccc(O)cc2)oc2cc(O)cc(O)c12	x	u	-15.4	-19.2
N#Cc1c(N2CCN(c3ccc(F)cc3)CC2)nc(N)c2c(N)nc3c(c12)CC(=O)N3C1CC1	u	-5.8%	-78.1*	-81.8*
COc1ccccc1NC(=S)NNC(=O)c1ccc(O)cc1	x	1.8%	2.3	1.6
O=C(COc1ccc([N+](=O)[O-])cc1)Nc1nc(-c2ccccn2)cs1	u	x	-91.7*	-78.8*

Source: PubChem (National Center for Advancing Translational Sciences (NCATS))
